What all share (test): log2 fold change, soluble protein after heating vs DMSO (PISA); higher = thermal stabilisation; K562 cells, 10 uM, 30 min; active = over 0.2 and 3.5 SD of the protein, either way, in both replicates (recomputed)
Compound in one test: C#Cc1cccc(Nc2ncnc3cc(OCCOC)c(OCCOC)cc23)c1 [erlotinib]
In short, it runs like this:
(§1)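 Soluble protein was defined as the supernatant after 21,000xg for 90 min. It came from K562 cells at 2×10^6 cells/mL given 10 μM compound for 30 min, heated in aliquots for 3 min across 48°C-58°C, pooled, and extracted in PBS with 0.5% NP-40 at 4°C, and was quantified by TMTpro 16plex LC-MS/MS with equalised channel sums. Thermal stability against control samples, from duplicates, is reported as log2 fold change.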

Compound in test [1]: C/C(=N\NC(=O)C1=CC(=CC=C1)S(=O)(=O)N2CCOCC2)/C3=C(C=CC(=C3)Cl)O
In short, it runs like this:
as §1

Compound in test [2]: C1=CC(=C(C=C1Cl)C2=NC3=NC=CN=C3C(=N2)NC4=CC=NC=C4)F
In short, it runs like this:
as §1

Compound in test [3]: C1=CC(=CC=C1C2=NC3=C(N2)C=C(C=C3)C(=O)N)OC4=CC=C(C=C4)Cl
In short, it runs like this: as §1

Compound in test [4]: C1=CC2=C(C=CC(=C2)/C=C\3/C(=O)NC(=NCC4=CC=CS4)S3)N=C1
In short, it runs like this:
as §1

Compound in test [5]: C1=CC2=NC=CN=C2C=C1/C=C/3\C(=O)NC(=O)S3
In short, it runs like this:
as §1

Compound in test [6]: C1=CC=C(C=C1)C2=NC(=C(N2)C3=CC=NC=C3)C4=CC(=C(C=C4)Cl)O
In short, it runs like this: as §1

Compound in test [7]: C1=CC=C2C(=C1)C3=NNC4=CC=CC(=C43)C2=O
In short, it runs like this:
as §1

Compound in test [8]: C1CCN(C1)C(=O)NC2=CC=CC(=C2)NC3=NC=C(C(=N3)NCCC4=CN=CN4)Br
In short, it runs like this: as §1

Compound in test [9]: C1CN(CCC1(CC2=CC=C(C=C2)Cl)N)C3=NC=NC4=C3C=CN4
In short, it runs like this:
as §1

About 7,900 targets were measured; listed, in parts, are those with a hit and a random draw of the rest. About 0.6% of all pairs of compound and target were hits. A number with no mark means an inactive call.

UniProt Q330K2, sequence (Q330K2 whole entry, looked up): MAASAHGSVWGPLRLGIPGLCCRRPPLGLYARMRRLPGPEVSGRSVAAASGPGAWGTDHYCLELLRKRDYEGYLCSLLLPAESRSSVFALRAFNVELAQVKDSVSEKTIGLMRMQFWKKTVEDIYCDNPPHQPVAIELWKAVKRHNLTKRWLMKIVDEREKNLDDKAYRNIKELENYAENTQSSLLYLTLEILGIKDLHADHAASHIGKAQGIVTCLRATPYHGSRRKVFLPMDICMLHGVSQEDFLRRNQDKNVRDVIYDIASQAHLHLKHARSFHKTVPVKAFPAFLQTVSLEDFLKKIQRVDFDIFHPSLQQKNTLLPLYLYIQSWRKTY
UniProt Q68DK7, sequence (Q68DK7 whole entry, looked up): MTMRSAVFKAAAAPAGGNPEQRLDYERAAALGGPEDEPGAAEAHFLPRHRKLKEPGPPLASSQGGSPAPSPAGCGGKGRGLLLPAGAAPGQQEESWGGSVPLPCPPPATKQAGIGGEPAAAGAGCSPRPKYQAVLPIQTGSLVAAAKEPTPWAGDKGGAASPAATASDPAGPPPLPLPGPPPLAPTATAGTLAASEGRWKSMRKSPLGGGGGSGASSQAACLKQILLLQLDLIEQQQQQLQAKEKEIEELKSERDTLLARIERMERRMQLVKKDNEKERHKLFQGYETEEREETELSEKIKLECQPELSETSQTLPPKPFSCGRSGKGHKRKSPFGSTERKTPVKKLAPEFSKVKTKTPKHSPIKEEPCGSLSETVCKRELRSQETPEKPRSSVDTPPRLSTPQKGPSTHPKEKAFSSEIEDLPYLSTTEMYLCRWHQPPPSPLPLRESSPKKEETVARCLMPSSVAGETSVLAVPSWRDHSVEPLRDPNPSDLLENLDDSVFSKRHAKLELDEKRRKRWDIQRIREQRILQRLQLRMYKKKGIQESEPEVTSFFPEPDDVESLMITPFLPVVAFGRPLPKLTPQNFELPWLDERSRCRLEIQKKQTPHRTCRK
UniProt P30419, sequence (P30419 whole entry, looked up): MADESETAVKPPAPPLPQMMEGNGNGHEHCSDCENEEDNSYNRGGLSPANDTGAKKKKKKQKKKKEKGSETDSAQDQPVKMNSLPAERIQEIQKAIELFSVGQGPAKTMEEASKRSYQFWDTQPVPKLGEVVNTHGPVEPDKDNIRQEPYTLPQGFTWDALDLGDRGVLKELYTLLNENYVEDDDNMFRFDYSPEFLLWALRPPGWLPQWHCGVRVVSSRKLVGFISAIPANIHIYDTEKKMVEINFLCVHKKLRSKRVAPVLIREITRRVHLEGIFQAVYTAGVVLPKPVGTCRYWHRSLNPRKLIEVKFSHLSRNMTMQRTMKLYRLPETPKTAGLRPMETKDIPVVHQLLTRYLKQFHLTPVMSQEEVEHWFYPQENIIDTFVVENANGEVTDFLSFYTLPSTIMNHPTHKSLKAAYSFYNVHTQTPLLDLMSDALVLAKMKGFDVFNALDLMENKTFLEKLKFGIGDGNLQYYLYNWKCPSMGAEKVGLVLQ
UniProt P84157, sequence (P84157 whole entry, looked up): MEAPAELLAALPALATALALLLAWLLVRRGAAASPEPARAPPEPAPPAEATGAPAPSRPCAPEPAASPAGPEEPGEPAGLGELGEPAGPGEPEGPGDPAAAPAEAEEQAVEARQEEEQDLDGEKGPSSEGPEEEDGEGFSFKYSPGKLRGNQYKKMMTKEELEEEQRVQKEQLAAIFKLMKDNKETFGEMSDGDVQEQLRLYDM
UniProt P22059, sequence (P22059 whole entry, looked up): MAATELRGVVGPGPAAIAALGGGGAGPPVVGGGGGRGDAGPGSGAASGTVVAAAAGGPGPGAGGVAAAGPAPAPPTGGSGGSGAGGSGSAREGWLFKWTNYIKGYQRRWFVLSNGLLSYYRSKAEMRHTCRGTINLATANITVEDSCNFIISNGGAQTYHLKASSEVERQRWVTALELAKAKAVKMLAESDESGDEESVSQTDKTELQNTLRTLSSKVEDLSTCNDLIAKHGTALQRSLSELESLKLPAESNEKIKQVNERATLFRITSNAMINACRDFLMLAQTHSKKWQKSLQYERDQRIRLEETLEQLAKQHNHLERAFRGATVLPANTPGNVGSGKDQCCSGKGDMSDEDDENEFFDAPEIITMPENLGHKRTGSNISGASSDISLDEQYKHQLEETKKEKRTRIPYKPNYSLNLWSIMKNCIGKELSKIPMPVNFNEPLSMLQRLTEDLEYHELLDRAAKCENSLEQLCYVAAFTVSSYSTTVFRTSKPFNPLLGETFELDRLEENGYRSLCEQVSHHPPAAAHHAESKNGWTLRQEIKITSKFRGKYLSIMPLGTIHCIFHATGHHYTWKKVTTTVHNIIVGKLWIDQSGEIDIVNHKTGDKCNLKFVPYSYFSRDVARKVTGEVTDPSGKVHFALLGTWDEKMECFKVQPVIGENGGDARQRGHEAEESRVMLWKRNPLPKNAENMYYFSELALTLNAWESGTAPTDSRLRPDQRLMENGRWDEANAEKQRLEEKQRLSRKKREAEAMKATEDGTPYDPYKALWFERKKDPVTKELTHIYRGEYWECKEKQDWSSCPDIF
UniProt Q8N573, sequence (Q8N573 whole entry, looked up): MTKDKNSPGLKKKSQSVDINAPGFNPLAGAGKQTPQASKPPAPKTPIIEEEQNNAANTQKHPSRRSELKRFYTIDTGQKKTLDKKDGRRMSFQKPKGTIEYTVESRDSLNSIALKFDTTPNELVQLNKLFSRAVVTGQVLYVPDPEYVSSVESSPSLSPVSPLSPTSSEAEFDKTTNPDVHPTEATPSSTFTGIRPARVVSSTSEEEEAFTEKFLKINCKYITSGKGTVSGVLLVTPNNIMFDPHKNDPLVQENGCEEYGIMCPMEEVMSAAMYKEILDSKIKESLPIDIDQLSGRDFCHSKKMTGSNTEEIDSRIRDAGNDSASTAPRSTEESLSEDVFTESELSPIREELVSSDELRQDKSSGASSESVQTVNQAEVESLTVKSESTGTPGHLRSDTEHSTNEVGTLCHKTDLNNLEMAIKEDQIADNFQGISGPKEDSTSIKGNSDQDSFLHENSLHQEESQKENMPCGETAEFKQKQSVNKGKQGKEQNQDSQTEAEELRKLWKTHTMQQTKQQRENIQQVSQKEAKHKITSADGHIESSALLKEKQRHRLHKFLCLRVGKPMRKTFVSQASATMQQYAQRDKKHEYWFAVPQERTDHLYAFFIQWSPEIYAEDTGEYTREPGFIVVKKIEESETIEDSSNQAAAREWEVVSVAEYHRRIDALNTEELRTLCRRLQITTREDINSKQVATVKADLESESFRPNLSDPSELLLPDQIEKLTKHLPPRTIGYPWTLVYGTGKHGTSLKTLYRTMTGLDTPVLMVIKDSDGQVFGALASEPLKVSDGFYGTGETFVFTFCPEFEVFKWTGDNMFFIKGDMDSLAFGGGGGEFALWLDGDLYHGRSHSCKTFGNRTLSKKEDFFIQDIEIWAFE
UniProt Q92686, sequence (Q92686 whole entry, looked up): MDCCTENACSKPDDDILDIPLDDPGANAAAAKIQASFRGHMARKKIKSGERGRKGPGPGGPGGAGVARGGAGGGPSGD
UniProt Q9HAN9, sequence (Q9HAN9 whole entry, looked up): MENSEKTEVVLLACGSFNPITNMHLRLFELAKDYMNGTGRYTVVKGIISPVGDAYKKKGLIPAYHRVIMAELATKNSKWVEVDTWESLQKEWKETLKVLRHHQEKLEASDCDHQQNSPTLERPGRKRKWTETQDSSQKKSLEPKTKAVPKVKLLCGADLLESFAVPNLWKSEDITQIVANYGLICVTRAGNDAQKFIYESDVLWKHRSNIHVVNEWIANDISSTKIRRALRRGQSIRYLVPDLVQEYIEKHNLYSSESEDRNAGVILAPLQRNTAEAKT
UniProt O95747, sequence (O95747 whole entry, looked up): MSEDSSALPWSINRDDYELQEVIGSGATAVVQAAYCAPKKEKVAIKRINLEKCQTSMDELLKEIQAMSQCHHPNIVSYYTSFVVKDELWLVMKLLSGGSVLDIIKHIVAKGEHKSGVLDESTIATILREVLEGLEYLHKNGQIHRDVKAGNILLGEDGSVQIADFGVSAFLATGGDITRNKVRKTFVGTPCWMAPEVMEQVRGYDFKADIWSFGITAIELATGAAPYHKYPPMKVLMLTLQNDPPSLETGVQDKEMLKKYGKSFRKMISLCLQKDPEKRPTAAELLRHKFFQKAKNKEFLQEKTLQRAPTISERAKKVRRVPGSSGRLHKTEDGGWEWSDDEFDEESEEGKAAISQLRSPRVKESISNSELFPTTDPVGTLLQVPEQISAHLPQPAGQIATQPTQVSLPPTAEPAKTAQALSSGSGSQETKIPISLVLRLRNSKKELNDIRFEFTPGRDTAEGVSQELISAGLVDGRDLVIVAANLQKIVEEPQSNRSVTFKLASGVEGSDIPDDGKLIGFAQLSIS
UniProt Q15738, sequence (Q15738 whole entry, looked up): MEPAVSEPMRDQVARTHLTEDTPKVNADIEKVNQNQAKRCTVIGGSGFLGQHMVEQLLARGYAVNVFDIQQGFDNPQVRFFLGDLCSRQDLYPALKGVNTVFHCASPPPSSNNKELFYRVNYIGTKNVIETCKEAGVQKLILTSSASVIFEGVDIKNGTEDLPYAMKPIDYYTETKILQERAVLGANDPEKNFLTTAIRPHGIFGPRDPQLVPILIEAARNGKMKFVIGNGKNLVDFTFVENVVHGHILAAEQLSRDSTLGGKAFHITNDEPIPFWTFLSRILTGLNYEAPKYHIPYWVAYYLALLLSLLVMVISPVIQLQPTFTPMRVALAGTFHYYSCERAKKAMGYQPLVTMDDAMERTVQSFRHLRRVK

For MRPS21 (UniProt P82921), the log2 fold change with erlotinib was 0.014; in test [1], -0.04; in test [2], -0.096; in [3] it was 0.042; in test [4], -0.241; in test [5], -0.138. For the same target, the log2 fold change in [6] was -0.019; in test [7], 0.297; in test [8], -0.091; in [9], -0.07.

With NACC1 (UniProt Q96RE7), the log2 fold change in the test with erlotinib was 0.134; in test [1], 0.242; in test [2] it was 0.065; in [3], -0.034; in [4], -0.017; in [5], 0.05. For the same target, the log2 fold change was -0.02 in [6], -0.08 in test [7], -0.059 in test [8] and -0.01 in test [9].

In the case of NMNAT1 (UniProt Q9HAN9), the log2 fold change is 0.033 in the test with erlotinib; -0.145 in test [1]; -0.302 in test [2]; -0.111 in [3]; -0.032 in test [4]; 0.03 in test [5]. Also, the log2 fold change in [6] is -0.102; in test [7], -0.008; in test [8], 0.157; in test [9], -0.046.

As for NMT1 (UniProt P30419), the log2 fold change was -0.002 with erlotinib; 0.001 in test [1]; 0.039 in test [2]; -0.009 in [3]; -0.01 in test [4]; 0.07 in test [5]. Also, the log2 fold change in test [6] is -0.002; in [7] it was 0.05; in test [8], 0.036; in [9], -0.363 (active).

Turning to NUMBL (UniProt Q9Y6R0), the log2 fold change in the test with erlotinib is -0.001; in test [1], 0.021; in test [2], -0.026; in [3], -0.095; in [4], 0.085; in test [5], -0.047. Moreover, the results for the log2 fold change in [6] and in test [7] were 0.042 and 0.056, respectively.

Take NIBAN1 (UniProt Q9BZQ8): the log2 fold change was 0.014 in the test with erlotinib; 0.103 in test [1]; -0.022 in [2]; 0.017 in [3]; 0.058 in [4]; -0.009 in test [5]. Besides, the log2 fold change was -0.005 in test [6], -0.047 in test [7], -0.017 in [8] and -0.06 in test [9].

Take MSL1 (UniProt Q68DK7): the log2 fold change was 0.185 with erlotinib; -0.603 (active) in test [1]; 0.106 in test [2]; -0.193 in test [3]; 0.069 in [4]; -0.033 in [5]. For the same target, the log2 fold change in test [6] is 0.066; in test [7], -0.026.

For the target NRGN (UniProt Q92686), the log2 fold change was 0.066 with erlotinib; 0.086 in test [1]; 0.054 in [2]; -0.074 in test [3]; -0.264 in [4]; -0.027 in test [5]. Moreover, the log2 fold change in test [6] was 0.139; in [7], 0.105.

In the case of MXRA7 (UniProt P84157), the log2 fold change with erlotinib was -0.052; in test [1], -0.109; in [2], -0.083; in test [3], 0.047; in [4], -0.067; in [5] it was 0.018. Also, the log2 fold change in test [6] is -0.033; in test [7], 0.037; in test [8], -0.038; in [9], 0.013.

For the target OXR1 (UniProt Q8N573), the log2 fold change with erlotinib was 0.029; in test [1], 0.067; in [2], 0.011; in [3], 0.002; in test [4] it was 0.023; in test [5], 0.007. Also, the log2 fold change in test [6] is -0.043; in test [7] it was -0.062; in test [8], -0.03; in test [9], 0.056.

On to OSBP (UniProt P22059), for which the log2 fold change with erlotinib is -0.059; in [1], 0.111; in test [2], 0.063; in [3] it was 0.109; in test [4], -0.009; in test [5], 0.019. Moreover, the log2 fold change in test [6] was -0.027; in test [7] it was -0.042; in test [8], -0.001; in test [9], 0.013.

Consider OXSR1 (UniProt O95747), for which the log2 fold change with erlotinib is 0.042; in test [1], 0.091; in [2] it was -0.024; in [3], -0.056; in test [4], 0.106; in test [5], 0.004. The log2 fold change in [6] was 0.039; in test [7], 0.054; in test [8], -0.008; in test [9] it was 0.007.

Take NSDHL (UniProt Q15738): the log2 fold change is -0.007 with erlotinib; 0.107 in test [1]; 0.047 in test [2]; 0.021 in test [3]; 0 in [4]; -0.149 in test [5]. In addition, the log2 fold change in test [6] was 0.065; in test [7], 0.059; in [8], -0.039; in test [9], -0.005.

NDUFAF6 (UniProt Q330K2): the log2 fold change was 0.028 with erlotinib; -0.009 in [1]; 0.059 in [2]; 0.058 in test [3]; 0.071 in test [4]; 0.12 in [5]. Moreover, the log2 fold change in test [6] was 0.065; in [7], -0.051; in test [8], 0.049; in test [9] it was 0.074.

For MON1B (UniProt Q7L1V2), the log2 fold change in the test with erlotinib is 0.016; in test [1] it was 0.04; in [2], -0.021; in [3] it was 0.023; in test [4] it was 0.089; in test [5], -0.01. The log2 fold change is 0.066 in test [6], -0.004 in test [7], -0.005 in test [8] and -0.006 in [9].
